Compounds with a hit are over-represented: about 13% of the library has one in this group of screens.
Pf growth 96h = P. falciparum growth inhibition at 96 hour, primary screen for plastid delayed-death inhibitors | P. falciparum luciferase reporter growth, 96 h | Potency, µM (titrated, usually from 28.7 µM), without a hit: at the top dose activity change, negative = inhibition, most hits filed as inhibitors | hit rate 6.9% among 320,000 | AID 504834; further: potency means the concentration at half of the fitted maximal effect
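Plates of compound plus infected erythrocytes (2% hematocrit, 0.05% parasitemia final) incubate 96 hours, 37 C, 5% CO2. Detection reagent added; reduced luminescence from the parasites' luciferase reporter flags inhibition.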
Pf growth 48h = inhibits P. falciparum growth in the first generation, 48 h; P. falciparum luciferase growth in erythrocytes, 48 h; Potency, µM (series often up to 28.7 µM), inactives show at the top dose activity change, negative = inhibition, most hits filed as inhibitors; hit rate 5.9% among 310,000; AID 504832; further: potency means the concentration at half of the fitted maximal effect
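First compound was added to culture medium, then infected red cells at 0.1% parasitemia and 2% hematocrit (final). After incubation at 37 C under 5% CO2, luciferase detection reagent was dispensed and light output recorded.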
HCV inh = inhibitors of hepatitis C virus infection | Huh7.5.1 HCVcc-Cre infection, luciferase reporter, 44 h | Potency, µM (doses to about 41.8 µM), without a hit: at the highest dose activity change, negative = inhibition, most hits filed as inhibitors | hit rate 3.4% among 340,000; further: potency means the concentration at half of the fitted maximal effect
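Infectious HCV cell culture screen: compound-treated cells (1,000/well, pre-plated 4 h) are infected with HCVcc-Cre at roughly 0.5 moi and grown 44 h. Infection is quantified by luciferase signal after 15 min substrate incubation at room temperature.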
HCMV inh = human cytomegalovirus inhibition; HFF cells, HCMV-luciferase reporter, 72 h; hits give low values; activity change, negative = inhibition, % at 57.5 µM; hit rate 4.5% among 410,000; in the data active means activity change below about -60%; inconclusive means no clear call, values can overlap the other calls; inactive means above about -39%
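Inhibition of viral replication was scored as loss of reporter luminescence in HFFs infected with HCMV-luciferase (MOI 1 PFU/cell) for 72 h; compounds tested at 2 doses, normalized to buffer and Salinomycin controls.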
Numbers without * were called inactive. Unless noted, the call rests on the fitted dose curve; in most records, active means well fitted inhibition curve with a large enough effect; inconclusive means small, poorly fitted or top-dose-only effect, or another doubt; inactive means no such curve, though single readings can be large or run the other way. On the % scale 0 is the no-effect control and ±100 the full control effect.

How did COCCNC(=O)CCCn1c(=O)[nH]c2ccsc2c1=O do in these assays?
HCMV inh: -3.8

What do the screens show for `O=C(Nc1ccc(F)cc1F)C(Cc1ccccc1)N1Cc2ccccc2C1=O` (configuration not stated)?
HCMV inh: -34.8

How did COC(=O)c1cc2occc2n1Cc1c(F)cccc1Cl do in these assays?
Pf growth 96h: 2.62µM*; Pf growth 48h: 1.2%

How did COc1cccc(SCc2noc(C(=O)NCCCN3CCOCC3)c2C(=O)NCCCN2CCOCC2)c1 do in these assays?
HCV inh: -10.3%; HCMV inh: -30.0

Results for NCCCC[C@H]1CN=C(N)N1CCCCC1CCCCC1 ?
HCV inh: 15.1%; HCMV inh: -82.2*

How did COC(=O)c1ccc2c(=O)n(CCCCCC(=O)N3CCN(c4ccccc4)CC3)c(=O)[nH]c2c1 do in these assays?
Pf growth 96h: 1.7%; HCV inh: 10µM*; HCMV inh: -29.1

What do the screens show for `Fc1ccc(CNCCc2c[nH]c3ccccc23)cc1`?
Pf growth 96h: inconclusive; Pf growth 48h: -27.8%; HCV inh: -10.3%; HCMV inh: 2.1

How did Cc1oc2ncn(C)c(=O)c2c1C(=O)Nc1ccccn1 do in these assays?
HCMV inh: -8.9

Results for COc1ccc(S(=O)(=O)N2CCOCC2)cc1NC(=O)CSc1ccccc1 ?
Pf growth 96h: 9.3%; Pf growth 48h: -5.6%; HCMV inh: -23.1

Results for Cc1ccc(N(Cc2cccs2)C(=O)c2ccccc2)cc1 ?
HCMV inh: 9.6

Results for c1ccc2c(c1)Sc1ccccc1N2CCN1CCCC1 ?
Pf growth 96h: 15.1µM*; Pf growth 48h: 16.9µM*

How did O=C1CSC2(CCN(CCCN3c4ccccc4Sc4ccc(Cl)cc43)CC2)N1 do in these assays?
Pf growth 96h: 8.49µM*; Pf growth 48h: inconclusive

Results for C=CCn1c(SCC2=C(C(=O)OCC)C(C)NC(=O)N2)nnc1C1CCCCC1 (configuration not stated) ?
Pf growth 96h: 2.6%; Pf growth 48h: 11.7µM*; HCV inh: 7.9%; HCMV inh: -12.5

Results for Cc1ccc(-c2noc(-c3nnn(CC(=O)Nc4cc(C)cc(C)c4)c3N)n2)cc1 ?
HCMV inh: 16.2

How did Cc1cc(C)c(O)c(-c2cc(C(=O)Nc3cccnc3)[nH]n2)c1 do in these assays?
Pf growth 96h: 2.94µM*; Pf growth 48h: 2.94µM*; HCV inh: inconclusive; HCMV inh: inconclusive

How did CC[C@@]12C(=O)N(c3cccc(Br)c3)C(=O)N1[C@H](c1ccc(F)cc1)[C@@H]1C(=O)N(C3CCCCC3)C(=O)[C@@H]12 do in these assays?
Pf growth 96h: inconclusive; Pf growth 48h: inconclusive; HCV inh: -1.1%; HCMV inh: -2.4

What do the screens show for `CCCCSc1nc2sc3c(c2c(=O)n1-c1ccc(C)cc1)CCN(C)C3`?
Pf growth 96h: inconclusive; Pf growth 48h: inconclusive; HCV inh: -38.0%; HCMV inh: -13.5

How did CCOC(=O)c1ccc(NC(=O)CSc2cn(CC(=O)N3CCCC3)c3ccccc23)cc1 do in these assays?
HCMV inh: 51.5

Results for Cc1cc(C)n(-c2ccc(C(=O)N3CCN(S(=O)(=O)c4cccc(Br)c4)CC3)cc2)n1 ?
HCV inh: 7.94µM*; HCMV inh: -64.2*

How did O=S1(=O)c2ccccc2N(Cc2ccc(Cl)cc2F)c2ccccc21 do in these assays?
HCMV inh: -3.0

How did CCOC(=O)c1c(C)oc2c1c(CN1CCN(C(=O)OCC)CC1)c(O)c1ccccc12 do in these assays?
Pf growth 96h: -30.8%; Pf growth 48h: 115.1%; HCV inh: inconclusive; HCMV inh: 133.6

Results for Cc1ccccc1/C=C/c1cc[n+](C)cc1 ?
Pf growth 96h: inconclusive; Pf growth 48h: 5.22µM*; HCV inh: inconclusive; HCMV inh: inconclusive

Results for CCOc1ccc(-c2nnc(Nc3ccc(OC)c(C(=O)N4CCCCC4)c3)c3ccccc23)cc1 ?
Pf growth 96h: 1.17µM*; Pf growth 48h: 4.15µM*; HCV inh: 14.1µM*; HCMV inh: -23.4

What do the screens show for `OC(COc1ccc(F)cc1Cl)CN1CCC(Cc2ccccc2)CC1` (configuration not stated)?
Pf growth 96h: inconclusive; Pf growth 48h: 11.7µM*; HCV inh: inconclusive; HCMV inh: inconclusive

What do the screens show for `CCOC(=O)Nc1nnc(-c2ccccc2OC)s1`?
Pf growth 96h: 12.1%; Pf growth 48h: 56.2%; HCV inh: inconclusive; HCMV inh: inconclusive

How did CCOC(=O)c1c(C)[nH]c(C)c1S(=O)(=O)Nc1ccc(CN2CCCCC2)cc1 do in these assays?
Pf growth 96h: 5.86µM*; Pf growth 48h: inconclusive; HCV inh: 8.1%; HCMV inh: 45.2

What do the screens show for `CCS(=O)(=O)NCC(c1cccnc1)N1CCN(c2ccccc2OC)CC1` (configuration not stated)?
Pf growth 96h: -1.8%; Pf growth 48h: -7.0%; HCV inh: -0.3%; HCMV inh: 10.9

How did CC1CCCC(NC(=S)Nc2ccc(SC(F)F)cc2)C1C (configuration not stated) do in these assays?
Pf growth 48h: inconclusive; HCV inh: 31.6µM*; HCMV inh: inconclusive

What do the screens show for `O=C(CSc1nc2ccccc2nc1Cc1ccccc1)Nc1ccccc1C(F)(F)F`?
HCMV inh: -5.9

Results for CC(C)(C)c1ccc(C(=O)NC2(C(F)(F)F)NC(=O)N(CCc3ccccc3)C2=O)cc1 (configuration not stated) ?
HCMV inh: -12.5

What do the screens show for `N#Cc1ccc(C(=O)Nc2cc(S(=O)(=O)Nc3ccc(Cl)cc3)ccc2N2CCCCC2)cc1`?
Pf growth 96h: 10.4µM*; Pf growth 48h: 13.1µM*; HCV inh: inconclusive; HCMV inh: inconclusive

How did COc1cc(NC(=O)Cn2nnnc2-c2ccccc2F)cc(OC)c1OC do in these assays?
HCMV inh: -24.1

What do the screens show for `CCCCCn1c(CN2CCN(Cc3ccccc3)CC2)nc2c1c(=O)[nH]c(=O)n2C`?
Pf growth 96h: inconclusive; Pf growth 48h: -54.6%; HCV inh: -2.4%; HCMV inh: -68.6*

How did COCCNCCCOc1ccc(Br)cc1Cl do in these assays?
Pf growth 96h: inconclusive; Pf growth 48h: -15.5%; HCV inh: 10µM*; HCMV inh: -12.5

Results for COC(=O)c1cc2oc(C)cc2n1CC(=O)Nc1ccc(C)c(C)c1 ?
Pf growth 96h: 1.65µM*; Pf growth 48h: 0.0%; HCV inh: 3.98µM*; HCMV inh: 20.3

High-throughput results: PubChem, National Center for Advancing Translational Sciences (NCATS)
